Source: PubChem BioAssay (The Scripps Research Institute Molecular Screening Center)
CHRM1 PAM: human CHRM1 positive allosteric modulation. P11229. CHO-K1 hM1, Fluo-8 calcium fluorescence, ACh EC20; 0% = ACh EC20, 100% = maximal ACh. activation, % at 3 µM. 360,000 compounds, 0.088% hits; in the data active means activation above about 19%, passing the limit was not always enough
Target sequence (P11229 whole entry, looked up): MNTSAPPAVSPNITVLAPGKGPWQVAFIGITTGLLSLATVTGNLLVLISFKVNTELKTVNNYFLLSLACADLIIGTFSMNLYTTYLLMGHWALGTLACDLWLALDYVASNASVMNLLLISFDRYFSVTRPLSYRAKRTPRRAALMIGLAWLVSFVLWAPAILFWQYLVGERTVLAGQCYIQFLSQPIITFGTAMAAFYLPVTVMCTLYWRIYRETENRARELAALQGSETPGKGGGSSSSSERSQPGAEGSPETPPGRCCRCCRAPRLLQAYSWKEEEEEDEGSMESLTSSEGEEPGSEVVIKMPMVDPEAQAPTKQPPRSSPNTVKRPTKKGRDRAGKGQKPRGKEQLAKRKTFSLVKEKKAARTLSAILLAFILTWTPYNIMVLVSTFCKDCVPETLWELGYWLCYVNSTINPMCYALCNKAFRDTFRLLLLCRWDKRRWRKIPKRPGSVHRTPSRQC
M4 ag: agonists of human muscarinic M4 receptor (CHRM4) | CHO-K1 hM4/Gqi5, Fluo-8 calcium fluorescence; vehicle 0%, full acetylcholine response 100% | activation, % at 3 µM | 360,000 compounds, 0.14% hits | AID 624127;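 active means activation above the run mean over all test wells plus 3 SD, cut at about 32% in these data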;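 further: peak over basal fluorescence ratio per well then scaled between controls; 0% = DMSO wells and 100% = acetylcholine at EC100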
CHRM4 PAM: potentiates acetylcholine response at human M4 receptor. 360,000 compounds, 0.4% hits. AID 624126. activation, % at 3 µM. P08173. CHO-K1 hM4/Gqi5, Fluo-8 calcium fluorescence, ACh EC20; 0% = ACh EC20, 100% = maximal ACh;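 active means activation above its plate's cutoff, the mean activation of sample wells plus 3 SD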
CHRM1 antagonist: human CHRM1 antagonism; P11229; CHO-K1 hM1, Fluo-8 calcium fluorescence, ACh EC80 antagonist; inhibition, % at 3 µM; 360,000 compounds, 1.3% hits; AID 588852;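 active means percent inhibition above its own plate's cutoff, namely the mean of that plate's compound wells plus 3 SD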;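 further: peak over basal fluorescence ratio during 140 s after agonist addition; 0% = ACh EC80 plus DMSO and 100% = DMSO alone without agonist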
CHRM1 agonist: human M1 muscarinic receptor agonism; CHO-K1 hM1, Fluo-8 calcium fluorescence, agonist mode; 0% DMSO, 100% acetylcholine EC100; activation, % at 3 µM; 360,000 compounds, 0.33% hits;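 active means activation above the run's mean compound activation plus 3 SD, cut at about 16% in these data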;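 further: peak over basal fluorescence ratio within a 140 s kinetic read after compound addition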
CHRM4 antagonist: blocks acetylcholine activation of human M4 receptor; P08173; CHO-hM4 cells, ACh EC80, Fluo-8 calcium fluorescence; inhibition, % at 3 µM; 360,000 compounds, 0.73% hits; AID 624125;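 active means inhibition above its plate's cutoff, the mean inhibition of sample wells plus 3 SD, cut at about 27% in these data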;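 further: 0% = acetylcholine EC80 with DMSO and 100% = DMSO without agonist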
Starred values were filed as active, the others as inactive; . = no result shown. An excerpt weighted towards active compounds, which were near 2.2% of everything screened.

SMILES	CHRM1 PAM	M4 ag	CHRM4 PAM	CHRM1 antagonist	CHRM1 agonist	CHRM4 antagonist
CCN1CCN(c2ccc(NC(=O)COc3ccccc3Cl)cc2)CC1	-15	1	-9	32*	-5	10
Cn1cc(CNC(=O)c2cc(-c3ccccc3)nc3ccc(Br)cc23)cn1	-10	4	-8	9	-8	-7
CCOC(=O)N1CCN(CC(=O)Nc2cc3c(cc2C(C)=O)OCO3)CC1	4	0	4	-9	-2	-5
CCN(CC)c1ncnc2c1ncn2Cc1c(Cl)cccc1Cl	-4	1	22*	-2	-3	-9
CC(=O)c1cc2c(cc1NC(=O)CSc1nc3ccccc3o1)OCO2	7	0	-4	-1	-2	0
CCc1ccc(C2CC(c3ccc(F)cc3)Nc3nc(N)nn32)cc1 (configuration not stated)	11	7	4	-6	4	-1
Cc1csc(NC(=O)CSc2nnc(Cn3c(=O)sc4ccccc43)n2-c2ccccc2)n1	11	4	29*	-6	5	-5
COC(=O)C[C@H]1CC[C@@H](NC(=O)Nc2ccc3c(c2)OCO3)[C@@H](CO)O1	.	1	11	.	.	5
O=C(NNC(=S)NC(=O)c1ccccc1[N+](=O)[O-])c1ccccc1[N+](=O)[O-]	9	0	6	-2	-4	3
CN1CC[n+]2cnc3ccccc3c21	10	0	4	-6	-6	1
COc1cccc(-c2cc(C(=O)N3CCN(c4ncccn4)CC3)c3ccccc3n2)c1	-11	14	-9	45*	0	23
O=C(CC[C@H]1O[C@@H](n2ccc(=O)[nH]c2=O)[C@H](O)[C@@H]1O)NCc1cccc2ccccc12	3	1	21*	-21	-5	-8
COCCn1c2nc(=O)n(-c3ccccc3)c(=O)c-2nc2ccccc21	-22	65*	-12	18	56*	17
CCOC(=O)C1(CCOc2ccccc2)CCN(Cc2cccc(OC)c2OC)CC1	-24	11	-15	42*	-2	10
O=C(O)[C@@H]1CCCN1S(=O)(=O)c1cccc(S(=O)(=O)N2CCC[C@H]2C(=O)O)c1	6	0	4	-16	-2	6
CC(CN1CCN(CCOCCO)CC1)CN1c2ccccc2Sc2ccc(Cl)cc21 (configuration not stated)	-28	22	-13	56*	0	19
OC1c2cc(Br)ccc2N=C2CCCCCN21 (configuration not stated)	-33	2	-11	78*	-5	15
Cc1cc2c(ncn2C(C)C)c(NS(=O)(=O)c2ccc(F)cc2)c1C	11	0	-3	-9	-10	6
CCn1nc(C(=O)OCC(=O)N2CC(=O)Nc3ccccc32)c2ccccc2c1=O	-3	0	23*	17	-6	-6
COc1ccc(O)c(/C=N/N2CCCCC2)c1	13	1	-1	-22	8	-4
Cc1sc(NC(=O)CSc2nnc(-c3ccccc3)o2)c(C#N)c1C	10	0	8	-8	0	0
O=C(CN(c1ccccc1F)S(=O)(=O)c1ccccc1)N1CCCCCC1	7	0	-6	-9	-3	0
Cc1ccc2nc(N(CCCN(C)C)C(=O)c3cc(-c4cccs4)nc4ccccc34)sc2c1	6	14	4	-9	-1	10
Cc1cc(C)cc(NS(=O)(=O)c2cc(Br)cnc2N)c1	0	1	-6	-3	-3	-2
O=C(N/N=C/c1ccccc1Br)c1ccc(CSc2cccc3cccnc23)cc1	10	1	8	-8	3	-1
SMILES	CHRM1 PAM	M4 ag	CHRM4 PAM	CHRM1 antagonist	CHRM1 agonist	CHRM4 antagonist
O=C(O)c1cc(-c2ccc(/C=C3\NC(=O)N(c4ccc(Cl)cc4)C3=O)o2)ccc1Cl	4	1	9	-2	-4	-3
CN1CCN(CCCNC(=O)c2ccc(/C=C3\Sc4ccccc4N(Cc4ccc(F)cc4)C3=O)cc2)CC1	-7	13	-26	2	-5	10
CCOC(=O)C1CCCN(c2cc(=O)n(-c3ccccc3Cl)c(=O)[nH]2)C1 (configuration not stated)	-4	5	10	-5	29*	-7
Cc1ccc(NS(=O)(=O)c2cccc(C(=O)NCCCN3CCOCC3)c2)cc1	10	0	11	-9	0	-4
CCN(CC(=O)Nc1ccc(S(=O)(=O)N2CCCC2)cc1)Cc1ccccc1	-23	3	-11	45*	-6	-4
O=C(COC(=O)c1cc(=O)[nH]c2ccc(Br)cc12)c1ccccc1	10	2	10	-6	0	-8
CC1(C(=O)Nc2ccccc2)Cc2c(-c3cccc(C(F)(F)F)c3)ccnc2O1 (configuration not stated)	13	-1	-9	-23	-3	4
CCOP(=O)(OCC)c1nc(-c2cccc3ccccc23)oc1NCc1ccccc1	9	1	8	-9	-1	2
Cc1ccn2c(=O)c(NC(=O)c3cccs3)c(C)nc2c1	29*	-1	21	-27	3	-7
O=C(CN1CCN(C2CCCCC2)CC1)NCCC1=CCCCC1	-14	-1	2	-9	45*	1
CC1=NOC(=O)/C1=C\c1ccc(-c2cc(Cl)ccc2Cl)o1	8	1	3	9	2	7
CN(C)CCCOC(=O)N1c2ccccc2C=Cc2ccccc21	-29	9	-17	95*	-10	67*
COc1ccc(OC)c(NC(=O)CSc2nc3ccccc3cc2Cc2ccccc2)c1	1	2	6	-2	-3	-1
O=C(COc1ccc(S(=O)(=O)Nc2ccc(Cl)cc2)cc1)N1CCOCC1	-2	11	-6	6	18*	-5
COc1ccc(C2=Nn3c(nnc3-c3ccc(OC)cc3)SC2)cc1	1	3	7	2	-6	28*
CC(=O)Nc1c(O)nc(SCC(=O)Nc2ccc(C(C)=O)cc2)[nH]c1=O	4	2	0	-6	-3	3
CC(C)C[C@H]1CN=C(Nc2ccccc2)N1CCc1ccc(F)cc1	-32	115*	-18	25	50*	47*
CCCCNC(=O)C1CCC(CNS(=O)(=O)c2cccc3nsnc23)CC1 (configuration not stated)	9	5	0	-20	-3	-5
